# According to PubChem BioAssay:
# The source made the active and inactive calls.
# Key:
# [1] = small molecules captured by biotinylated probe aFSTL3 – biochemical, small-molecule microarray, fluorescence 635/667, stem cell growth factor project, primary screen (AID 1064); conditions: higher = more signal;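 note: measures binding of the biotinylated anti-FSTL3 antibody to printed compounds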
# [2] = binders from COS7 lysate, DM2A8 probe, primary screen, torsin A project, cell lysate, small-molecule microarray, fluorescence 635/667 (AID 1065); conditions: higher = more signal, COS7 lysate expressing mutant human TOR1A
# [3] = small molecules captured by biotinylated probe aFGF2 – biochemical, small-molecule microarray, fluorescence 635/667, stem cell growth factor project, primary screen (AID 1067); conditions: higher = more signal;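 note: measures binding of biotinylated aFGF2 protein to printed compounds on slides; z-score merges feature fluorescence and signal-to-noise across triplicate slides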
# [4] = small molecules captured by biotinylated probe aFGF10 – biochemical, small-molecule microarray, fluorescence 635/667, stem cell growth factor project, primary screen (AID 1071); conditions: higher = more signal;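 note: score merges 667 nm spot intensity and signal to noise from triplicate slides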
# [5] = molecular target: Neurogenic locus notch homolog protein 2 (Homo sapiens) (UniProt Q04721); assay: small molecules binding Notch2 protein – biochemical, small-molecule microarray, 635 nm fluorescence, stem cell growth factors, primary screen (AID 1073); conditions: higher = more signal
# [6] = molecular target: Pro-neuregulin-1, membrane-bound isoform (Homo sapiens) (UniProt Q02297); assay: small molecules binding neuregulin-1 protein – biochemical, small-molecule microarray, fluorescence 635/667, psychiatric disease protein project, primary screen (AID 1075); conditions: NRG1 binding, 635 nm fluorescence, higher = more signal;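 note: score combines 667 nm spot fluorescence with signal to noise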
# [7] = test system: Neuregulin-1 EGF-like domain; assay: small molecules binding NRG1 EGF domain – biochemical, small-molecule microarray, 635 nm fluorescence, primary screen (AID 1081); conditions: higher = more signal;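 note: binding of the protein to compounds printed on small-molecule microarray slides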
# [8] = FRG1 expression reporter modulators in myotubes – cell-based, C2C12 myotubes, firefly/Renilla luciferase, luminescence, FRG1 inhibition for FSHD, primary screen (AID 1084); conditions: FRG1 promoter luciferase, higher = more signal, called active from +8 up or from −8 down
# [9] = small molecules captured by biotinylated probe aFST – biochemical, small-molecule microarray, fluorescence 635/667, stem cell growth factor project, primary screen (AID 1086); conditions: higher = more signal;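 note: score merges 667 nm fluorescence with signal-to-noise of each printed compound spot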
# [10] = binders of probe aHhip on microarray, primary screen, stem cell growth factor project, biochemical, small-molecule microarray, fluorescence 635/667 (AID 1087); conditions: higher = more signal;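 note: score merges spot fluorescence at 667nm with spot signal to noise ratio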
# [11] = test system: PRMT1 (protein arginine N-methyltransferase 1); assay: small molecules binding arginine methyltransferase PRMT1 – biochemical, small-molecule microarray, 635 nm fluorescence, primary screen (AID 1088); conditions: higher = more signal;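 note: binding of Prmt1 protein to compounds spotted on small-molecule microarray slides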
# [12] = growth effects on S. cerevisiae YJM789 – YJM789 clinical isolate, OD600, 24 h, basal, primary screen (AID 1089); conditions: higher = more signal, called active from +8 up or from −8 down;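 note: growth of clinical yeast isolate S. cerevisiae YJM 789 seeded 1000 cells per well; test concentration not given here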
# [13] = S. pombe growth modifiers, basal conditions – strain 972, OD600, 24 h, no modulator, primary screen (AID 1090);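 note: basal condition with compound alone and no growth modifier present; test concentration not given here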; conditions: S. pombe 972 growth, higher = more signal, called active from +8 up or from −8 down
# [14] = budding yeast growth modifiers under rapamycin – strain BY4716, OD600, 96 h, primary screen (AID 1091); note: test concentration not given here; conditions: S. cerevisiae BY4716 + rapamycin, higher = more signal, called active from +8 up or from −8 down
# [15] = molecular target: Torsin-1A-interacting protein 2 (Homo sapiens) (UniProt Q8NFQ8); assay: small molecules binding lysate-expressed LULL1 – cell lysate, human LULL1 lysate, 635/667 nm fluorescence, primary screen (AID 1092); conditions: small-molecule microarray, hLULL1 lysate binding, 635 nm fluorescence; higher = more signal;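 note: probe is lysate of COS7 cells overexpressing human LULL1; score merges per-feature 667 nm fluorescence with signal-to-noise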
# [16] = optical density change of DRC41 E. coli – strain DRC41, OD650, 24 h, E. coli filamentation project, primary screen (AID 1093);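 note: MC1000 strain lacking acrAB efflux and sulA so SOS filamentation is blocked; test concentration not given here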; conditions: E. coli DRC41 growth, higher = more signal, called active from +8 up or from −8 down
# [17] = probe aLefty2 binding to arrayed compounds – biochemical, biotinylated probe, 635/667 nm fluorescence, primary screen (AID 1094); conditions: small-molecule microarray, higher = more signal;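 note: score merges spot fluorescence near 667 nm with spot signal-to-noise ratio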
# [18] = test system: Noggin (protein binding on small-molecule microarray); assay: small molecules binding Noggin protein – biochemical, 635/667 nm fluorescence, primary screen (AID 1095); conditions: 635 nm fluorescence, higher = more signal;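 note: score merges 667 nm feature fluorescence with signal to noise over triplicate slides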
# [19] = molecular target: Neurogenic locus notch homolog protein 3 (Homo sapiens) (UniProt Q9UM47); assay: small molecules binding NOTCH3 protein – biochemical, 635/667 nm fluorescence, primary screen (AID 1096); conditions: small-molecule microarray, 635 nm fluorescence, higher = more signal
# [20] = probe aEGFR binding to arrayed compounds – biochemical, biotinylated probe, 635/667 nm fluorescence, primary screen (AID 1097); conditions: small-molecule microarray, higher = more signal;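 note: probe is a biotinylated anti-EGFR antibody binding compounds printed on slides; score combines fluorescence near 667 nm and signal to noise of each spot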
# Sequence of Neurogenic locus notch homolog protein 2 (Homo sapiens) (Q04721 whole entry, looked up, canonical isoform): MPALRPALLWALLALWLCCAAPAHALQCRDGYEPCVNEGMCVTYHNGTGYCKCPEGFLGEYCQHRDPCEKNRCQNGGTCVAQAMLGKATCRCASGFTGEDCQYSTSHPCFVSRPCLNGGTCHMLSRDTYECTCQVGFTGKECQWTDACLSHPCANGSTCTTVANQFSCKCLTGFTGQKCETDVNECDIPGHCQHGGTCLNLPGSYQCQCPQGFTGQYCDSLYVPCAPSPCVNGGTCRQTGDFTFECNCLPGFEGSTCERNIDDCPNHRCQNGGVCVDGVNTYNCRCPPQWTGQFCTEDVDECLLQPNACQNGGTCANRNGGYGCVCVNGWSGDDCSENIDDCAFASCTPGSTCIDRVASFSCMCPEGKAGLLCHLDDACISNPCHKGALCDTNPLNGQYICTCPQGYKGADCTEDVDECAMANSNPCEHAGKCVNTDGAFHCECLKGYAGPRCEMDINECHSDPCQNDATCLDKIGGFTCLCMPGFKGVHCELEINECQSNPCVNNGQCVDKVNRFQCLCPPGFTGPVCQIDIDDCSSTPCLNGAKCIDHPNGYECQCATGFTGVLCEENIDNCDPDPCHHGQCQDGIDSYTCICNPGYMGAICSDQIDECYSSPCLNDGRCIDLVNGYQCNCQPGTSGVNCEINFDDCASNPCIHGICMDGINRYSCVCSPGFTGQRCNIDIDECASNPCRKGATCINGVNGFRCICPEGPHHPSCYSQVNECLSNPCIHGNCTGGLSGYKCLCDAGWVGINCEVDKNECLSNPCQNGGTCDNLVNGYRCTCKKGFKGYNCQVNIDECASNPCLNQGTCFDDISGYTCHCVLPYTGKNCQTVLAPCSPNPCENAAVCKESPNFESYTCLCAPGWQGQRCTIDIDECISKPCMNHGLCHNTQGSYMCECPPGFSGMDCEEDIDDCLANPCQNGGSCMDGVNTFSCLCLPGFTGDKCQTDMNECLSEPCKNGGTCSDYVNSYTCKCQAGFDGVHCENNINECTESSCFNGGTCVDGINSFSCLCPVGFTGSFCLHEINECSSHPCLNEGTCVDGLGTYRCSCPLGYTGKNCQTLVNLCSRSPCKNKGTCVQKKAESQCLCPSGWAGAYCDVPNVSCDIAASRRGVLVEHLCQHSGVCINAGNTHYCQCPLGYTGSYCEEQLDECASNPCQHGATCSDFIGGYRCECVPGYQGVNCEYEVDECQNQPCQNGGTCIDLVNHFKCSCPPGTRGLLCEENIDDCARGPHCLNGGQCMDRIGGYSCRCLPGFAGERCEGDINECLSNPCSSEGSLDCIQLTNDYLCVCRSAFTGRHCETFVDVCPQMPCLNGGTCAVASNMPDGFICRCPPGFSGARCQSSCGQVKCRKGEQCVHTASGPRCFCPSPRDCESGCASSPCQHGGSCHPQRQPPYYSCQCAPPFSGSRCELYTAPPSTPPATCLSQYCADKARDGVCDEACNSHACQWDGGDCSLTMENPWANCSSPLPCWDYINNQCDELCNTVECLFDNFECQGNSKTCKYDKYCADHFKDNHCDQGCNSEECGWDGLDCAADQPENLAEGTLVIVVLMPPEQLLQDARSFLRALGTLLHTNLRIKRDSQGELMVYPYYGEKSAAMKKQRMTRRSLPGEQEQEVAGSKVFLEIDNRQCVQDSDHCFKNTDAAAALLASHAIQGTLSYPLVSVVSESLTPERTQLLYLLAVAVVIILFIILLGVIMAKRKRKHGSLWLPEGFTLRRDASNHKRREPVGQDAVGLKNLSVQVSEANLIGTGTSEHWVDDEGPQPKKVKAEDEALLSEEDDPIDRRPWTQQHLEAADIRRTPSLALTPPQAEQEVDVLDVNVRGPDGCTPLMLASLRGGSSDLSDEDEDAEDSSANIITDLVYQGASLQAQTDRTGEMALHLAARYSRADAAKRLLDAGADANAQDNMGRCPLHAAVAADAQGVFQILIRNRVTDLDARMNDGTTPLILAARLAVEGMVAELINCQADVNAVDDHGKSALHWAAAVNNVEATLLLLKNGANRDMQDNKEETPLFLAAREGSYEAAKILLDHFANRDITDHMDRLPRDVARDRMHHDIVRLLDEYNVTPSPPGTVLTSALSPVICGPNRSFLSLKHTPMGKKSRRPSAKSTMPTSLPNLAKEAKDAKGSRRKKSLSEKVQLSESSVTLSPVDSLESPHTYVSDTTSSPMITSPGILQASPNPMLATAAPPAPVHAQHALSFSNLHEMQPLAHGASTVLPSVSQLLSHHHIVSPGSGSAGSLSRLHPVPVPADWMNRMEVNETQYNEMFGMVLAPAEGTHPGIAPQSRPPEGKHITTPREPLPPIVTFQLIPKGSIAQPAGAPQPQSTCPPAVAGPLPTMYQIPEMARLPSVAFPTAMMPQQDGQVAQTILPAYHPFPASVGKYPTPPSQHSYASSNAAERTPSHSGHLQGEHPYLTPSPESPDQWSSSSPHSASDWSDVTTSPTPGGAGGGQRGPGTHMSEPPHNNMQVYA
# Sequence of Torsin-1A-interacting protein 2 (Homo sapiens) (Q8NFQ8 whole entry, looked up): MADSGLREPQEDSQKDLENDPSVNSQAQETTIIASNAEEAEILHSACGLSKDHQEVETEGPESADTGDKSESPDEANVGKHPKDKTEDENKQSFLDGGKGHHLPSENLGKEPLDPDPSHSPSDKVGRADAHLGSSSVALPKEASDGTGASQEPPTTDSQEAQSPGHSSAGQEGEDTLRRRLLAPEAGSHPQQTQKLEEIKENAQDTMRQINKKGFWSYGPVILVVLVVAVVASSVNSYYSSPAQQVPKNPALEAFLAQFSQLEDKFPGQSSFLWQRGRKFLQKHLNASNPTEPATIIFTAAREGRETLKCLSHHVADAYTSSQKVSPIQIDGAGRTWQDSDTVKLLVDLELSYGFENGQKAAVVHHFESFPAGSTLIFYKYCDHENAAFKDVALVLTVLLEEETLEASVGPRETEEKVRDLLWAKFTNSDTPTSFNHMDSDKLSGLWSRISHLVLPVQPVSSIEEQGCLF
# Sequence of Pro-neuregulin-1, membrane-bound isoform (Homo sapiens) (Q02297 whole entry, looked up, the tested form may be a part, canonical isoform): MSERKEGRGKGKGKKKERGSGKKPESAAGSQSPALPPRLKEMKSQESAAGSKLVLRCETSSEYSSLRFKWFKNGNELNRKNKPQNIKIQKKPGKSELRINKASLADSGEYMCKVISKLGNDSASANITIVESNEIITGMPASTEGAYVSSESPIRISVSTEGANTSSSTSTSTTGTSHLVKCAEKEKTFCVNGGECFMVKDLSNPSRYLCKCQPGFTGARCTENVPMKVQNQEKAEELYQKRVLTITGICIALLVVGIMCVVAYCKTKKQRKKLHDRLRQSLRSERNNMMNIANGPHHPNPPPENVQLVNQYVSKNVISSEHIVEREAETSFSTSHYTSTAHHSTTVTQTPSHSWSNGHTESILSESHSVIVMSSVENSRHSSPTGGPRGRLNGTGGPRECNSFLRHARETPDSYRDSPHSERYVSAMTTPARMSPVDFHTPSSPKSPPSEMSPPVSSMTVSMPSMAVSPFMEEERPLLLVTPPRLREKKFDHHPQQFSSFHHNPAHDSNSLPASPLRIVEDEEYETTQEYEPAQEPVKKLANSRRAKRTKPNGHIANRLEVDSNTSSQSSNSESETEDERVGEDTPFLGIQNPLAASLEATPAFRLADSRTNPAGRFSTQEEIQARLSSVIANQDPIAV
compound,measurement,setting,value
COCCOC(=O)N1C(=O)[C@@]2(c3cc(C#CCC(C(=O)OC)C(=O)OC)ccc31)[C@H](c1ccccc1OCCO)N1[C@H](c3ccccc3)[C@H](c3ccccc3)OC(=O)[C@H]1[C@@H]2C(=O)N1CCCCCCC1,composite z-score,[1],3.6
same,composite z-score,[2],0.618
same,composite z-score,[3],0.486
same,composite z-score,[4],0.388
same,composite z-score,[5],0.966
same,composite z-score,[6],0.889
same,composite z-score,[7],1.33
same,z-score,[8],-0.0751 (inactive)
same,composite z-score,[9],2.9
same,composite z-score,[10],2.32
same,composite z-score,[11],1.51
same,z-score,[12],1.22 (inactive)
same,z-score,[13],0.639 (inactive)
same,z-score,[14],3.35 (inactive)
same,composite z-score,[15],3.29
same,z-score,[16],-0.366 (inactive)
same,composite z-score,[17],1.53
same,composite z-score,[18],1.63
same,composite z-score,[19],1.11
same,composite z-score,[20],0.83
C[C@]1(C(=O)NCCN2CCOCC2)c2ccccc2C(=O)N(Cc2ccccc2)[C@H]1c1ccc(CO)cc1,composite z-score,[1],-0.0452
same,composite z-score,[2],0.789
same,composite z-score,[3],0.0008
same,composite z-score,[4],-0.425
same,composite z-score,[5],-0.522
same,composite z-score,[6],1.35
same,composite z-score,[7],1.26
same,z-score,[8],-0.351 (inactive)
same,composite z-score,[9],-0.352
same,composite z-score,[10],-0.0346
same,composite z-score,[11],-0.804
same,z-score,[12],0.364 (inactive)
same,z-score,[13],-0.304 (inactive)
same,z-score,[14],-0.877 (inactive)
same,composite z-score,[15],2.99
same,z-score,[16],0.0355 (inactive)
same,composite z-score,[17],-0.0539
same,composite z-score,[18],-0.54
same,composite z-score,[19],-0.911
same,composite z-score,[20],-0.23
CN(C)c1ccc(C(O)C2C=CC3C(=O)NC(=O)C3N2Nc2ccc(Cl)cc2Cl)cc1 (stereo not given),composite z-score,[1],0.649
same,composite z-score,[2],-0.0467
same,composite z-score,[3],0.021
same,composite z-score,[4],0.294
same,composite z-score,[5],0.879
same,composite z-score,[6],1.18
same,composite z-score,[7],1.11
same,z-score,[8],3.74 (inactive)
same,composite z-score,[9],1.38
same,composite z-score,[10],0.0677
same,composite z-score,[11],0.546
same,z-score,[12],-0.298 (inactive)
same,z-score,[13],-1.06 (inactive)
same,z-score,[14],0.789 (inactive)
same,composite z-score,[15],2.58
same,z-score,[16],-0.617 (inactive)
same,composite z-score,[17],0.31
same,composite z-score,[18],-0.163
same,composite z-score,[19],0.809
same,composite z-score,[20],-0.125
CC(=O)NCCCC[C@@H]1NC(=O)[C@H]2C[C@@H](C(=O)NCCCCCCN(C)C)[C@@H](c3ccc(O)cc3)N2C1=O,composite z-score,[1],-0.463
same,composite z-score,[2],1.68
same,composite z-score,[3],-0.0876
same,composite z-score,[4],0.785
same,composite z-score,[5],0.269
same,composite z-score,[6],1.43
same,composite z-score,[7],1.48
same,z-score,[8],4.59 (inactive)
same,composite z-score,[9],0.31
same,composite z-score,[10],0.0401
same,composite z-score,[11],1.54
same,z-score,[12],-0.139 (inactive)
same,z-score,[13],-0.566 (inactive)
same,z-score,[14],0.613 (inactive)
same,composite z-score,[15],2.97
same,z-score,[16],-0.179 (inactive)
same,composite z-score,[17],-0.0391
same,composite z-score,[18],1.71
same,composite z-score,[19],0.989
same,composite z-score,[20],0.0122
COc1cc(CO)cc(I)c1O[C@H]1C=C(C(=O)NCCO)C[C@@H](N(CC2CCCCC2)C(=O)c2cc3ccccc3oc2=O)[C@@H]1O,composite z-score,[1],-0.336
same,composite z-score,[2],-0.0516
same,composite z-score,[3],-0.0513
same,composite z-score,[4],0.233
same,composite z-score,[5],0.363
same,composite z-score,[6],0.0577
same,composite z-score,[7],0.377
same,z-score,[8],-1.48 (inactive)
same,composite z-score,[9],-0.52
same,composite z-score,[10],0.0722
same,composite z-score,[11],-0.449
same,z-score,[12],0.411 (inactive)
same,z-score,[13],-0.858 (inactive)
same,z-score,[14],-0.393 (inactive)
same,composite z-score,[15],0.0986
same,z-score,[16],2.1 (inactive)
same,composite z-score,[17],-0.186
same,composite z-score,[18],0.606
same,composite z-score,[19],-0.0481
same,composite z-score,[20],-0.0656
COC(=O)Cn1c(C(=O)N2CCCC2)cc2c1C[C@H]1CN(C(=O)c3ccccc3)[C@@](Cc3ccc(OC)cc3)(C(=O)OC)[C@@H]21,composite z-score,[1],0.666
same,composite z-score,[2],-0.157
same,composite z-score,[3],0.236
same,composite z-score,[4],0.495
same,composite z-score,[5],1.68
same,composite z-score,[6],1.8
same,composite z-score,[7],1.27
same,z-score,[8],0.0502 (inactive)
same,composite z-score,[9],1.7
same,composite z-score,[10],0.151
same,composite z-score,[11],-0.709
same,z-score,[12],0.742 (inactive)
same,z-score,[13],1.39 (inactive)
same,z-score,[14],2.75 (inactive)
same,composite z-score,[15],3.24
same,z-score,[16],-0.485 (inactive)
same,composite z-score,[17],0.531
same,composite z-score,[18],-1.02
same,composite z-score,[19],1.13
same,composite z-score,[20],0.434
CCN1C(C)=C(C(=O)OC)[C@@H](c2ccccc2)N2C(=O)[C@](O)(C(=O)OC)[C@@H](c3ccccc3)C(C(=O)c3ccccc3)=C12,composite z-score,[1],-0.14
same,composite z-score,[2],0.36
same,composite z-score,[3],-0.0493
same,composite z-score,[4],0.671
same,composite z-score,[5],0.442
same,composite z-score,[6],0.607
same,composite z-score,[7],0.708
same,z-score,[8],-4.12 (inactive)
same,composite z-score,[9],0.0486
same,composite z-score,[10],0.141
same,composite z-score,[11],0.481
same,z-score,[12],-0.59 (inactive)
same,z-score,[13],-4.98 (inactive)
same,z-score,[14],-0.714 (inactive)
same,composite z-score,[15],1.41
same,z-score,[16],1.43 (inactive)
same,composite z-score,[17],-0.132
same,composite z-score,[18],0.416
same,composite z-score,[19],0.685
same,composite z-score,[20],0.0255
